Test results as given in the supplement of paper PMC8975748.
Structures can show the parent of a compound that is named as a salt. ± gives the standard deviation of the averaged measurements.

Tests used:
[1] = tested on: Saccharomyces cerevisiae BY4741 SeMeCo community; test: mean cell size (pixel area) (pixels); higher = larger cells; conditions: 10 µM; 24 h; SM minimal medium
In short: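 Mean cell pixel area per well was measured in a four-plasmid fluorescent community of Saccharomyces cerevisiae BY4741, where every plasmid complements one auxotrophy and carries a fluorescent marker. Cells from an overnight preculture at OD600 = 1.0 were diluted to OD600 = 0.3 and dispensed at 70 µl into 384-well plates acoustically predosed with drug to a final 10 µM in SM medium. Incubation lasted 24 h, followed by paraformaldehyde fixation, automated confocal imaging and analysis in Harmony. Reported figures are averaged over 3 replicates. Same SeMeCo high-content imaging drug screen: Selleck FDA-approved drugs at 10 µM, 24 h in SM medium, 384-well plates, 3 replicates.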

[2] = tested on: Saccharomyces cerevisiae BY4741 SeMeCo community; test: z-score of subpopulation abundance vs DMSO median, subpopulation auxotrophic for M; higher = larger share of this subpopulation than in DMSO controls; conditions: 10 µM; 24 h; SM minimal medium; subpopulation (auxotrophy): M
In short: (§1)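 Automated confocal microscopy of paraformaldehyde-fixed cells was used to follow a Saccharomyces cerevisiae BY4741 community carrying four plasmids, each restoring one auxotrophy and encoding a distinct fluorescent protein. The community was pre-grown overnight to OD600 1.0, diluted to 0.3, and added at 70 µl to 384-well plates acoustically predosed with library drugs (10 µM final) for 24 h of growth in minimal SM medium. Single-auxotroph fluorescent strains set thresholds and autofluorescence correction, and each subpopulation's abundance was scored as a z-score against the vehicle-well median.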

[3] = tested on: Saccharomyces cerevisiae BY4741 SeMeCo community; test: z-score of subpopulation abundance vs DMSO median, subpopulation auxotrophic for L; higher = larger share of this subpopulation than in DMSO controls; conditions: 10 µM; 24 h; SM minimal medium; subpopulation (auxotrophy): L
In short: as §1

[4] = tested on: Saccharomyces cerevisiae BY4741 SeMeCo community; test: z-score of subpopulation abundance vs DMSO median, subpopulation auxotrophic for U; higher = larger share of this subpopulation than in DMSO controls; conditions: 10 µM; 24 h; SM minimal medium; subpopulation (auxotrophy): U
In short: as §1

[5] = tested on: Saccharomyces cerevisiae BY4741 SeMeCo community; test: z-score of subpopulation abundance vs DMSO median, subpopulation auxotrophic for H; higher = larger share of this subpopulation than in DMSO controls; conditions: 10 µM; 24 h; SM minimal medium; subpopulation (auxotrophy): H
In short: as §1

[6] = tested on: Saccharomyces cerevisiae BY4741 SeMeCo community; test: z-score of subpopulation abundance vs DMSO median, subpopulation auxotrophic for LU; higher = larger share of this subpopulation than in DMSO controls; conditions: 10 µM; 24 h; SM minimal medium; subpopulation (auxotrophy): LU
In short: as §1

[7] = tested on: Saccharomyces cerevisiae BY4741 SeMeCo community; test: z-score of subpopulation abundance vs DMSO median, subpopulation auxotrophic for LM; higher = larger share of this subpopulation than in DMSO controls; conditions: 10 µM; 24 h; SM minimal medium; subpopulation (auxotrophy): LM
In short: as §1

[8] = tested on: Saccharomyces cerevisiae BY4741 SeMeCo community; test: z-score of subpopulation abundance vs DMSO median, subpopulation auxotrophic for HM; higher = larger share of this subpopulation than in DMSO controls; conditions: 10 µM; 24 h; SM minimal medium; subpopulation (auxotrophy): HM
In short: as §1

[9] = tested on: Saccharomyces cerevisiae BY4741 SeMeCo community; test: z-score of subpopulation abundance vs DMSO median, subpopulation auxotrophic for HU; higher = larger share of this subpopulation than in DMSO controls; conditions: 10 µM; 24 h; SM minimal medium; subpopulation (auxotrophy): HU
In short: as §1

[10] = tested on: Saccharomyces cerevisiae BY4741 SeMeCo community; test: z-score of subpopulation abundance vs DMSO median, subpopulation auxotrophic for UM; higher = larger share of this subpopulation than in DMSO controls; conditions: 10 µM; 24 h; SM minimal medium; subpopulation (auxotrophy): UM
In short: as §1

[11] = tested on: Saccharomyces cerevisiae BY4741 SeMeCo community; test: z-score of subpopulation abundance vs DMSO median, subpopulation auxotrophic for HL; higher = larger share of this subpopulation than in DMSO controls; conditions: 10 µM; 24 h; SM minimal medium; subpopulation (auxotrophy): HL
In short: as §1

[12] = tested on: Saccharomyces cerevisiae BY4741 SeMeCo community; test: z-score of subpopulation abundance vs DMSO median, subpopulation auxotrophic for HLU; higher = larger share of this subpopulation than in DMSO controls; conditions: 10 µM; 24 h; SM minimal medium; subpopulation (auxotrophy): HLU
In short: as §1

[13] = tested on: Saccharomyces cerevisiae BY4741 SeMeCo community; test: z-score of subpopulation abundance vs DMSO median, subpopulation auxotrophic for HLM; higher = larger share of this subpopulation than in DMSO controls; conditions: 10 µM; 24 h; SM minimal medium; subpopulation (auxotrophy): HLM
In short: as §1

[14] = tested on: Saccharomyces cerevisiae BY4741 SeMeCo community; test: z-score of subpopulation abundance vs DMSO median, subpopulation auxotrophic for HUM; higher = larger share of this subpopulation than in DMSO controls; conditions: 10 µM; 24 h; SM minimal medium; subpopulation (auxotrophy): HUM
In short: as §1

[15] = tested on: Saccharomyces cerevisiae BY4741 SeMeCo community; test: z-score of subpopulation abundance vs DMSO median, subpopulation auxotrophic for LUM; higher = larger share of this subpopulation than in DMSO controls; conditions: 10 µM; 24 h; SM minimal medium; subpopulation (auxotrophy): LUM
In short: as §1

[16] = tested on: Saccharomyces cerevisiae BY4741 SeMeCo community; test: z-score of subpopulation abundance vs DMSO median, subpopulation auxotrophic for HLUM; higher = larger share of this subpopulation than in DMSO controls; conditions: 10 µM; 24 h; SM minimal medium; subpopulation (auxotrophy): HLUM
In short: as §1

[17] = tested on: Saccharomyces cerevisiae BY4741 SeMeCo community; test: z-score of prototroph abundance vs DMSO median; higher = larger share of this subpopulation than in DMSO controls; conditions: 10 µM; 24 h; SM minimal medium; subpopulation (auxotrophy): Prototroph
In short: as §1

| SMILES | mean cell size [1] | z-score of subpopulation abundance [2] | z-score of subpopulation abundance [3] | z-score of subpopulation abundance [4] | z-score of subpopulation abundance [5] | z-score of subpopulation abundance [6] | z-score of subpopulation abundance [7] | z-score of subpopulation abundance [8] | z-score of subpopulation abundance [9] | z-score of subpopulation abundance [10] | z-score of subpopulation abundance [11] | z-score of subpopulation abundance [12] | z-score of subpopulation abundance [13] | z-score of subpopulation abundance [14] | z-score of subpopulation abundance [15] | z-score of subpopulation abundance [16] | z-score of prototroph abundance [17] |
| --- | --- | --- | --- | --- | --- | --- | --- | --- | --- | --- | --- | --- | --- | --- | --- | --- | --- |
| CS(=O)(=O)Nc1ccc([N+](=O)[O-])cc1Oc1ccccc1 [Nimesulide] | 12.5 ± 0.22 | -0.1 | 0.65 | -0.45 | -0.25 | 0.49 | 0.74 | 0.64 | -0.2 | -0.24 | 0.8 | 0.61 | -0.08 | 0.28 | 0.62 | 0.87 | – |
| c1cnc2cc3c(cc2n1)[C@@H]1CNC[C@H]3C1 [Varenicline Tartrate] | 12.1 ± 0.23 | -0.55 | -0.32 | -0.22 | 0.28 | -0.66 | 0.09 | -0.22 | -0.05 | -0.54 | 0.16 | -0.4 | 0.76 | -0.72 | -0.39 | 0.16 | – |
| Cn1cc(C(=O)[C@@H]2CCc3[nH]cnc3C2)c2ccccc21 [Ramosetron Hydrochloride] | 12.6 ± 0.16 | 0.56 | -0.44 | 0.51 | -0.29 | 0.85 | 0.12 | 0.78 | -0.53 | 0.33 | -0.22 | 0.86 | 1.18 | -0.01 | – | 0.88 | – |
| Nc1nc2[nH]cc(CCc3ccc(C(=O)N[C@@H](CCC(=O)O)C(=O)O)cc3)c2c(=O)[nH]1 [Pemetrexed Disodium Hydrate] | 14.5 ± 0.077 | -9.02 | 3.26 | – | 3.82 | 1.43 | -3.99 | -4.93 | 1.99 | -7.6 | 5.03 | 11.4 | 1.25 | -4.9 | -3.47 | 3.48 | 3.18 |
| CCCCN1CCCC[C@H]1C(=O)Nc1c(C)cccc1C [Levobupivacaine HCl] | 12.4 ± 0.15 | -1.02 | 0.42 | -0.04 | -0.68 | -0.09 | -0.55 | -1.34 | 0.14 | -0.49 | -0.46 | -0.48 | -0.93 | -0.73 | -0.33 | -0.43 | – |
| CC(=O)NO [Acetohydroxamic acid] | 12.5 ± 0.15 | -0.27 | 1.33 | -0.68 | 0.14 | -0.13 | 0.84 | 0.32 | -0.11 | -0.03 | 0.57 | 0.42 | 0.6 | 0.08 | 1.04 | 0.86 | – |
| CC(C)C(=O)c1c(C(C)C)nn2ccccc12 [Ibudilast] | 12.6 ± 0.22 | -0.62 | -0.54 | 1.05 | – | 0.04 | -0.43 | -1.12 | 0.99 | 1.06 | – | -0.65 | -0.49 | -0.38 | -0.2 | -0.23 | – |
